# Screening data from PubChem.
# KB-V1 cytotox: kills drug-selected multidrug resistant KB-V1 cells; KB-V1 MDR cells viability, CellTiter-Glo, 72 h; Potency, µM (titrated, usually from 46.1 µM), usual class: cytotoxic; 3.4% of 400,000 active; AID 1347076; also: % is scaled to controls: 0 for no effect and ±100 for the full control effect; nearly all actives have a fitted effect of over 60% in size
#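 Cells of the MDR subline KB-V1 are plated, dosed with compound at multiple concentrations, and incubated 72 h at 37 degrees C; CellTiter-Glo is then added and luminescence read after 10 min.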
# SW480 rereplic: inducers of DNA re-replication in SW480 colon cancer cells; SW480 DNA re-replication, Hoechst DNA content imaging, 48 h; Potency, µM (doses to about 46.1 µM), for inactives: at the highest dose re-replication activation, usual class: activators; 1.8% of 340,000 active; AID 624297; also: % of control where 0% means no effect; nearly all actives have a fitted effect of over 55% in size
#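 Per well, 250 cells were exposed to pinned compound for 48 hr. Nuclear DNA was visualised with Hoechst (40 min, 37 C) and total object intensity recorded by fluorescence scanning.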
# PTAP TSG101 blk: blocks PTAP/TSG101 interaction to inhibit HIV-1 budding; Fluorescence polarization, FITC-PTAP peptide / Tsg101 binding; Q99816; Potency, µM (highest dose often 115 µM), for inactives: at the highest dose activity change, negative = inhibition, actives largely listed as inhibitors; 340,000 tested, under 10 active; active = well fitted inhibition curve with a large enough effect in the main read-out, with a control signal flat, not every such curve was filed as active; inconclusive = small, poorly fitted or top-dose-only effect, or effect the other way, or a change in a side signal; inactive = no such curve, though single readings can be large or run the other way; also: % of control where 0% means no effect
# Target sequence (Q99816 whole entry, looked up): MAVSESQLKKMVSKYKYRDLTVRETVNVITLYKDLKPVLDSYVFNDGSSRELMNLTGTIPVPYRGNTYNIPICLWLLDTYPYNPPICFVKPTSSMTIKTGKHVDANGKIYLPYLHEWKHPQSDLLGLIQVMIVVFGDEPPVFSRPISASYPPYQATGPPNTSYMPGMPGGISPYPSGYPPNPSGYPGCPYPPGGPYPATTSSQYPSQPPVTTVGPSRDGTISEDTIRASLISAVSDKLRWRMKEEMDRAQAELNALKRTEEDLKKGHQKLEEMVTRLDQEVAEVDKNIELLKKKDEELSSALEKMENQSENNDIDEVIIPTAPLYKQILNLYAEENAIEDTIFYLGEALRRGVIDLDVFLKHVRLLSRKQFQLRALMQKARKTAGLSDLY
#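 Compounds were pin-transferred onto Tsg101 binding domain (10 uM final) in HEPES pH 7.5 buffer, then FITC-PTAP peptide was added at 50 nM final. After 20 min at RT, polarization reported peptide displacement across a qHTS concentration series.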
# RGS4 inh: inhibitors of human regulator of G protein signaling 4. P49798. Transcreener GDP fluorescence polarization, RGS4-accelerated GTP hydrolysis. Potency, µM (highest dose often 114 µM), without a hit: at the highest dose activity change, negative = inhibition, usual class: inhibitors. 0.039% of 390,000 active; also: % is scaled to controls: 0 for no effect and ±100 for the full control effect; nearly all actives have a fitted effect of over 75% in size
# Target sequence (P49798 whole entry, looked up): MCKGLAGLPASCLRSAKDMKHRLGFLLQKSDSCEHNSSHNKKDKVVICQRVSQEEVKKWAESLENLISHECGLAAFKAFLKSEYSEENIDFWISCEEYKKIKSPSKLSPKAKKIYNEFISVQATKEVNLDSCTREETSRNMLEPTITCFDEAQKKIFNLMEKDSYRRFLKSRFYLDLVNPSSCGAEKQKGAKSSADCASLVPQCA
#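 MLSMR compounds (23 nl, pin-transferred) preincubated 10 min at room temperature with a 500nM (2x) first reagent, then RGS4 at 900nM (2x) plus Transcreener GDP mix added; fluorescence polarization (620/688 nm) read before and after 90 min at 30 °C.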
# MCF10A rereplic: DNA re-replication induction in MCF 10a cells; Potency, µM (series often up to 46.1 µM), for inactives: top-dose activity, positive = re-replication, hits mostly activators; MCF 10A DNA re-replication, Hoechst nuclear intensity, 48 h; 2.9% of 350,000 active; AID 624296; also: % of control where 0% means no effect; nearly all actives have a fitted effect of over 50% in size
# KB-3-1 tox: KB-3-1 parental cell cytotoxicity; KB-3-1 viability, CellTiter-Glo ATP luminescence, 72 h; Potency, µM (highest dose often 46.1 µM), usual class: cytotoxic; 1.4% of 400,000 active; AID 1347075; also: % is scaled to controls: 0 for no effect and ±100 for the full control effect; nearly all actives have a fitted effect of over 60% in size
#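 Viability of parental KB-3-1 cells, measured by CellTiter-Glo luminescence, followed a 72 h incubation at 37 °C with pinned compounds in phenol-red-free DMEM containing 10% FBS.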
# * = called active by the depositor; i = inactive; ? = inconclusive; · = not tested or not shown; ! = not active in a repeat; [ ] = dose if it differs, or a comment. In the library only some 6.6% were active in any assay of this set; here they are far more common. Unless noted, calls follow the shape of the dose curve; as a rule, active = well fitted curve in the direction sought with a large enough effect; inconclusive = small, poorly fitted or top-dose-only effect, or another doubt; inactive = no such curve, though single readings can be large; an effect the other way counts as inactive or inconclusive. Potency is read from the fitted curve at half-maximal effect.
SMILES,KB-V1 cytotox,SW480 rereplic,PTAP TSG101 blk,RGS4 inh,MCF10A rereplic,KB-3-1 tox
COc1cc(C(=O)N2CCCc3ccccc32)c([N+](=O)[O-])cc1OC,i,-3.5%,-6.4%,25.4%,16.4µM*,i
CN(C)c1ccc(C=c2c3ccccc3n3c2c2ccccc2[n+]3C)cc1,?,13µM*,-2.6%,?,?,5.17µM*
CN(C)S(=O)(=O)c1ccc(-c2csc(N/N=C/c3ccc(O)cc3)n2)cc1,14.6µM*,-80.4%,-4.0%,-22.8%,?,20.6µM*
COc1ccc(NC(=O)CC(C)C)c([N+](=O)[O-])c1,i,-5.8%,-2.0%,-8.9%,2.0%,i
Cc1cccc(-n2c(O)c(/C=N/NC(=O)c3ccccc3Cl)c3ccccc3c2=O)n1,i,?,-4.5%,14.4%,16.1%,?
CCCCNc1c(-c2ccc(SC3CCCCC3)cc2)nc2ccccn12,20.6µM*!,0.4%,-4.4%,17.8%,?,?
CC(=O)N1N=C(c2ccccc2)CC1c1cccs1 (configuration not stated),i,8.2%,-9.5%,-11.7%[56.9 µM],4.8%,i
COc1ccc(CCn2c3c(c(=O)[nH]c2=S)CN(CC(C)C)CN3)cc1OC,·,·,·,-20.6%,·,·
COCCN(C(=O)Cc1cccs1)C(C(=O)NCc1ccc(OC)cc1)c1ccc(C)cc1 (configuration not stated),?,1.0%,-4.8%,8.2%,26.9%,i
O=S(=O)(c1cnc2ccccc2c1)N1CCN(c2nc(-c3cccs3)nc3ccccc23)CC1,·,·,·,16.6%,·,·
CCc1nc(-c2ccc(OC)c(OC)c2)cc2cc(OC)c(OC)cc12,?,-3.3%,-1.4%,5.8%,6.8%,i
Oc1c(CN2CCOCC2)ccc2ccccc12,?,3.3%,1.9%,-49.7%,29.7%,i
CCOC(=O)C1CCCN(Cc2cn3c(-c4cccc(Br)c4)nnc3s2)C1 (configuration not stated),i,·,·,-15.2%,·,i
CCc1ccc(S(=O)(=O)Nc2ccc3[nH]c(=O)sc3c2)cc1,·,·,·,-19.6%,·,·
Oc1ccc(COCc2ccccc2)c2cccnc12,?,3.26µM*,-2.3%,14.5%[11.4 µM],?,?
O=C(Nc1cnn(C23CC4CC(CC(C4)C2)C3)c1)c1cnn2c(C(F)(F)F)cc(-c3ccco3)nc12,8.2µM*,-15.0%,-7.7%,-18.2%,-14.6%,i
Cc1ccc(C)c(S(=O)(=O)Nc2ccc(O)c3ccccc23)c1,i,-3.7%,-4.1%,-12.7%,-1.0%,i
CCc1ccc(C(=O)CSc2nnc(C3CC3)n2C2CC2)cc1,11.6µM*,-2.7%,0.3%,-20.3%,14.7%,i
N#CC1=C(N)N2C(=C(C#N)C1c1ccc(Br)cc1)Nc1ccccc12 (configuration not stated),i,16.4µM*,-4.6%,-15.8%[11.4 µM],2.06µM*,i
OC[C@@H]1[C@@H](c2ccc(Cl)cc2)C(c2cccc(Cl)c2)=NN1c1ccccc1,?,2.31µM*,-1.2%,-11.6%,?,i
O=C(COc1ccc(S(=O)(=O)NC2CCCCC2)cc1)N1CCN(c2cccc(Cl)c2)CC1,?,28.5%,-0.6%,-14.7%,?,13µM*
NC(=O)c1ccccc1NC(=O)Cn1nc(Cc2cccnc2)c2ccccc2c1=O,·,·,·,8.3%,·,·
Clc1cccc(Cl)c1Cn1cnc(=NCc2ccco2)c2[nH]cnc21,8.2µM*,8.6%,-9.6%,8.5%,?,i
Clc1ccc(-c2nnc(-c3ccc4ccccc4c3)o2)cc1,i,-2.5%,0.8%,-10.3%,12.8%,i
CN(c1ccccc1C(=O)Nc1ccccc1C(=O)NCc1ccco1)S(C)(=O)=O,14.6µM*,16.5%,-2.1%,7.0%,1.8%,i
SMILES,KB-V1 cytotox,SW480 rereplic,PTAP TSG101 blk,RGS4 inh,MCF10A rereplic,KB-3-1 tox
CCOCCCn1c(=O)c(NC(=O)c2ccc(OCC)cc2)c2n(c1=S)CCCCC2,8.2µM*,6.3%,-8.6%,-6.1%,0.3%,i
CCOc1ccc(C(C)NC(=O)C2CCN(S(=O)(=O)c3ccc(OC)cc3)CC2)cc1OCC (configuration not stated),20.6µM*,4.2%,-2.5%,-5.1%,0.8%,i
CC(NC(=O)Cn1ncc(Cl)c(Cl)c1=O)C12CC3CC(CC(C3)C1)C2 (configuration not stated),?,5.17µM*,-1.8%,0.8%,3.66µM*,6.51µM*
O=C(C=Cc1ccccc1Cl)c1ccccc1,i,?,-3.6%,-34.4%,?,i
O=C(NCCO)c1ccc(-c2nnc(Nc3ccc(OC(F)(F)Cl)cc3)c3ccccc23)cc1,i,·,·,-46.9%,·,i
Cc1cc(C)c(S(=O)(=O)Nc2ccc3c4c(cccc24)CC3)c(C)c1,1.3µM*,?,-1.0%,-41.6%,0.366µM*,0.731µM*
Cc1ccc2c(c1)[C@H]1[C@H](CO2)[C@H](c2ccccc2)[C@]2(C)C(=O)Nc3ccccc3C(=O)N12,?,9.2µM*,1.6%,2.2%,3.26µM*,i
CCn1c(CNc2cccc(Cl)c2)nnc1SCC(=O)OC1CCCCC1,i,-2.5%,-7.0%,26.0%,-3.7%,i
Cc1cc(C)n2nc(SCCC(=O)NCCc3ccccc3)nc2n1,14.6µM*,-3.0%,-1.4%,-29.5%,10.3%,i
Cc1ccc(C)c(SC2=NS(=O)(=O)c3ccccc32)c1,i,·,·,·,·,i
O=C(CSc1ccc(-c2ccccc2)nn1)N1CCN(c2ccccc2)CC1,i,3.0%,-1.7%,2.7%,0.0%,i
CC(C)Oc1cccc(C(=O)C2CCCN(C(=O)c3cc(C4CC4)[nH]n3)C2)c1 (configuration not stated),i,-2.4%,-6.0%,17.4%,0.9%,i
CCn1ncc(/C=N\NC(=O)c2csc3ccccc23)c1C,?,11.6µM*,0.0%,-0.1%,10.3µM*,6.51µM*
O=S(=O)(c1ccc(Cl)c(F)c1)N1CCC(c2nc(-c3ccncc3)no2)CC1,20.6µM*,0.5%,-2.0%,-1.3%,70.6%,i
Cc1nc(-n2[nH]c3c(c2=O)CCCC3)[nH]c(=O)c1Cc1ccccc1,2.59µM*,9.2µM*,0.4%,4.0%,20.6µM*,?
COc1cccc(NC(=O)c2cn(C3CCCCC3)c(=O)c3c2c2ccccc2n3C)c1,i,·,·,4.4%,·,i
Cc1[nH]n(-c2ccc([N+](=O)[O-])cc2)c(=O)c1C=NCCN1CCN(C(=O)c2cccc(F)c2)CC1,16.4µM*,-2.3%,-6.7%,14.4%,20.9%,i
COc1cc(NC(=O)Cn2c(=O)oc3cc(S(=O)(=O)N4CCCCCC4)ccc32)cc(OC)c1,?,·,·,-12.7%,·,i
